This is one part of a sample in which hits are shown more often than they occur.
CBX7 AlphaScr: CBX7 inhibition, primary AlphaScreen | normalised signal (fraction of DMSO) (test concentration not listed) | actives 1.1% (n = 66,000) | AlphaScreen His6-CBX7 / biotin-H3K27me3 peptide binding; hits give low values | AID 1224903 | O95931; in the data active = normalised signal below about 0.5
Target sequence (O95931 whole entry, looked up): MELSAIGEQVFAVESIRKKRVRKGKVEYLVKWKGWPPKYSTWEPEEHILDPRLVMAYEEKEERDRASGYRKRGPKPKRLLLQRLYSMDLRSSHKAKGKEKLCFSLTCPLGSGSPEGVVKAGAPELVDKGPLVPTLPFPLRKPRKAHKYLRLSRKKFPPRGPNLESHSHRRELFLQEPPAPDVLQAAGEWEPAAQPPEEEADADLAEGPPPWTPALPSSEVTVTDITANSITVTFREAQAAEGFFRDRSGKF
The depositor's hits bear a star; ! = not active in a repeat.

SMILES	CBX7 AlphaScr
COc1ccc(Nc2ncc(C(=O)Nc3cnc4ccccc4c3)c3ccccc23)cc1	0.9
COc1ccc(-c2noc(CCC(=O)NCCCOC(C)C)n2)cc1	0.89
Cc1ccc(-c2cc3c(n2-c2ccccc2)CC(C)(C)CC3=O)cc1	0.95
Cc1ccc2oc(-c3cccc(NC(=O)c4cc5ccccc5o4)c3C)nc2c1	1
CCc1ccc(NC(=O)N(CCC(C)C)C2CCN(C(C)C)CC2)cc1	1.1
O=C(CCN1C(=O)COc2ccccc21)NCc1ccccn1	0.16*
CCc1ccc(-c2csc(Nc3cc(OC)c(Cl)cc3OC)n2)cc1	0.66
CCOC(=O)c1cc(-c2ccc(OC)cc2)n(CCC(=O)NC(C)CC)c1C (stereo not given)	0.93
COc1ccc(-c2csc(Nc3ccccc3OC)n2)cc1	0.93
Cc1ccc(Nc2nc(-c3c(C)nc4sccn34)cs2)cc1	0.68
Cc1cccc(NC(=O)C2CCCN2S(=O)(=O)c2ccc3c(c2)n(C)c(=O)c(=O)n3C)c1C (stereo not given)	1.2
O=C(Nc1ccc(F)c(Cl)c1)c1cccc(NC2=NC3CS(=O)(=O)CC3S2)c1 (stereo not given)	1
Cc1ccc(-n2cc(-c3ccccc3)nc2S(=O)(=O)CC(=O)Nc2ccc(Cl)cc2)cc1	0.93
O=C1c2ccccc2C(Nc2ccc(Br)cc2)N1c1cccnc1 (stereo not given)	1
Cc1cc(C)c(C(=O)c2ccc(-c3nnc(-c4ccccc4)o3)cc2)c(C)c1	0.81
COCc1nnc(NC(=O)c2ccc(S(=O)(=O)N3CC(C)OC(C)C3)cc2)o1 (stereo not given)	0.67
Cc1nc2sccn2c1-c1csc(Nc2cccc(O)c2)n1	0.27*!
Cc1ccc(CCNC(=O)CC2(CC3=NS(=O)(=O)c4ccccc4N3)CCCC2)cc1	1.1
Cc1cc(C)cc(NC(=O)CSc2nccn2-c2ccccc2)c1	0.6
CC1CC(C)CN(S(=O)(=O)c2ccc(C(=O)Nc3nnc(-c4ccc(Cl)s4)o3)cc2)C1 (stereo not given)	0.4*
CCOc1ccc(N2C(=O)C3C4C=CC(C4)C3(C)C2=O)cc1 (stereo not given)	1.1
COc1cc(OC)cc(C(=O)Nc2nc(-c3ccccn3)cs2)c1	0*
COc1ccc(-c2nnc(NC(=O)c3ccc(Cl)cc3)o2)cc1	0.55
O=C(Cn1ncc2c1-c1ccccc1OC2)Nc1ccc(F)cc1	0.85
c1ccc(-c2nnc(-c3ccccn3)nc2-c2ccccc2)cc1	0.05*
SMILES	CBX7 AlphaScr
CN(C1CCCCC1)S(=O)(=O)c1ccc(C(=O)Nc2ccccc2-c2nc3ccccc3[nH]2)cc1	0.93
O=C(CC1C(=O)N(c2ccccc2)C(=O)N1Cc1ccc2c(c1)OCO2)Nc1ccc(F)cc1 (stereo not given)	0.89
CCCOc1ccccc1NC(=O)CC1Sc2ccccc2NC1=O (stereo not given)	0.98
CC(C)=C1C2C=CC1C1C(=O)N(c3cccc(Br)c3)C(=O)C21 (stereo not given)	0.86
COc1cccc(CNC(=O)CCc2cn(Cc3ccc(C)cc3)c3ccccc23)c1	0.88
COc1ccc(N2Cc3cccc(C(=O)Nc4ccc(CN5CCOCC5)cc4)c3C2=O)cc1	0.87
CCOC(CCNC(=O)CCC(=O)Nc1ccc2nc(N3CCC(C)CC3)cc(C)c2c1)OCC	1
CCC(=O)Nc1ccc2nc(SC(c3ccccc3)c3ccccc3)sc2c1	1.1
Cc1ccc2c(c1)N(C(C)C(=O)NCc1ccccc1)C(=O)CO2 (stereo not given)	1
CC(=O)Nc1ccc(S(=O)(=O)Nc2cccc3cccnc23)cc1	0.045*
O=C(CS(=O)(=O)c1nc(-c2ccccc2)cn1-c1ccc(Cl)cc1)Nc1ccccc1F	0.48*
Cc1ccc(OCCN2CCN(c3ncnc4scc(-c5ccccc5)c34)CC2)cc1	0.92
CC(C)c1ccc(NC(=O)C(c2ccccc2)N2CCc3ccccc32)cc1 (stereo not given)	0.49*
COc1ccc(C(=O)Nc2ccccc2C(=O)Nc2nc3ccccc3n2C)cc1	1.2
COc1ccc(OC)c(NC(=O)CSc2nccn2-c2ccccc2)c1	0.76
O=C(c1ccccc1)c1ccc(-c2[nH]c(-c3cccc(Cl)c3)nc2-c2ccccc2)cc1	0.9
CCOC(=O)c1[nH]c2c(c1CCc1cccc(OC)c1)C(=O)CC(c1ccc(OC)c(OC)c1)C2 (stereo not given)	0.81
CCN1CCN(c2oc(COc3ccc(Cl)cc3)nc2C#N)CC1	0.72
COc1ccc(-c2csc(Nc3cccc(C(=O)O)c3)n2)cc1	0.75
COc1ccc(NC2c3ccccc3C(=O)N2c2ccc(Cl)cc2)cc1 (stereo not given)	0.42*
Cc1cc(C)cc(NC(=O)CSc2nccn2-c2ccc(Cl)cc2)c1	0.42*
Cc1ccc(OCc2nc(C#N)c(N3CCC(C(N)=O)CC3)o2)cc1	0.88
Cc1nc2cc(C(=O)NCCC3=CCCCC3)ccc2n1-c1cccc(F)c1	1
Cc1cc2nc(-c3cccc(NC(=O)c4cccc5c(Br)cccc45)c3)oc2cc1C	1
CCN1CCN(c2cc(C)c3cc(NC(=O)Cc4ccc(OC)cc4)ccc3n2)CC1	1.1
SMILES	CBX7 AlphaScr
Cc1cccc(Nc2nc(-c3ccccn3)cs2)c1	0.16*
CCN1CCn2c3c(c4cc(Cl)ccc42)CCCC31 (stereo not given)	0.98
CNc1ccc([N+](=O)[O-])cc1-n1cnc(-c2ccc(OC)cc2)c1	0.82
Cc1ccc(Nc2c(-c3cccnc3)nc3ccc(C)cn23)cc1	0.94
O=C(NCc1ccc(F)cc1)c1ccc2nc(-c3cccs3)c(-c3cccs3)nc2c1	0.98
COc1ccccc1-c1c(C)nn2c(N3CCN(C)CC3)cc(C)nc12	1.1
CCOc1ccc(-c2nnc(Nc3ccc(C(=O)N(C)C)cc3)c3ccccc23)cc1	1
CCOc1ccc(S(=O)(=O)NCCc2c(C)[nH]c3ccc(C)cc23)cc1	0.96
Cc1c(C(=O)Nc2ccc(F)cc2F)sc2ncn(Cc3ccccc3Cl)c(=O)c12	1.1
CCOC(=O)c1cnc2ccc(OCC)cc2c1Nc1cccc(Cl)c1C	0.9
Cc1nnc2ccc(NCCC(C)C)nn12	0.86
CCOC(=O)c1cnc2c(C)cccc2c1Nc1ccc(C(=O)O)cc1	0.97
Cc1cccc(Nc2nc(-c3ccc(Cl)cc3)cs2)c1	0.76
COc1ccc(C(=O)N2CC(=O)Nc3ccc(C)cc3C2c2ccc(F)cc2)cc1 (stereo not given)	0.74
c1ccc(C(Cc2nc(-c3cccnc3)no2)c2ccccc2)cc1	0.93
COc1ccc(Nc2c(-c3ccccn3)nc3ccc(C)cn23)cc1	0.06*
Oc1ccc(-c2nc(-c3ccccc3)c(-c3ccc(Oc4ccccc4)cc3)[nH]2)cc1O	0.45*
Cc1ccc(-c2noc(CCC(=O)N3CCN(c4cccc(Cl)c4)CC3)n2)cc1	1.1
CCN(Cc1ccccc1)S(=O)(=O)c1ccc2oc(C(=O)O)c(C)c2c1	1.2
O=C1CC(N2CCN(Cc3ccc4c(c3)OCO4)CC2)C(=O)N1CC(c1ccccc1)c1ccccc1 (stereo not given)	1.3
c1ccc(C(c2ccccc2)c2nc(-c3cccnc3)no2)cc1	0.32*
COc1ccc(-c2nc(-c3ccccc3)c(-c3ccc(Cl)cc3)[nH]2)cc1	0.74
O=C(c1ccc2c(c1)N(Cc1ccc(F)cc1)CCS2)N1CCN(c2ccccc2)CC1	0.76
O=C(CC1(O)C(=O)Nc2ccc(Br)cc21)c1ccc(Br)cc1 (stereo not given)	0.95

Screening results as filed in PubChem.
